Test results as given in publication PMC5540273 (PLoS ONE, 2017).

Tests used:
Conditions in all cases: concentration: 1 μM, replicates: in singlicate; n = 1
CDKL5 = tested on: CDKL5
CHEK1 = tested on: CHEK1
CHEK2 = tested on: CHEK2
CIT = tested on: CIT
CLK1 = tested on: CLK1
CLK2 = tested on: CLK2
CLK3 = tested on: CLK3
CLK4 = tested on: CLK4
CSF1R-autoinhibited = tested on: CSF1R-autoinhibited
CSF1R = tested on: CSF1R
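Note: KINOMEscan kinase panel screen.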

Row | Compound | %Inh (CDKL5) [%] | %Inh (CHEK1) [%] | %Inh (CHEK2) [%] | %Inh (CIT) [%] | %Inh (CLK1) [%] | %Inh (CLK2) [%] | %Inh (CLK3) [%] | %Inh (CLK4) [%] | %Inh (CSF1R-autoinhibited) [%] | %Inh (CSF1R) [%]
1 | Cn1cncc1-c1cc2c(Nc3ccc(OCc4ccccc4)cc3)ncnc2cn1 [GW281179] | 1 | 2 | 0 | 6 | 17 | 0 | 0 | 14 | 0 | 0
2 | O=C(Nc1n[nH]c2cc(-c3ccsc3)ccc12)C1CC1 [SB-732932] | 17 | 0 | 0 | 0 | 2 | 21 | 0 | 7 | 16 | 16
3 | COc1ccc(Nc2nccc(NCCNC(=O)Nc3cc(C)ccc3C)n2)cc1 [GSK1379899] | 5 | 5 | 86 | 7 | 23 | 0 | 6 | 57 | 0 | 0
4 | COC(=O)c1cccc(NC(=O)NC2CCN(c3ccnc(Nc4ccc(OC)cc4)n3)C2)c1 (centres unmarked) [GSK1379746] | 0 | 0 | 0 | 0 | 21 | 100 | 0 | 24 | 28 | 0
5 | O=C(Nc1n[nH]c2nc(-c3ccco3)c(Br)cc12)C1CCN(Cc2ccccc2)C1.O=C(O)[C@H](O)[C@@H](O)C(=O)O (centres unmarked) [SB-742034] | 85 | 16 | 0 | 0 | 0 | 0 | 0 | 7 | 0 | 10
6 | Cc1ccc(NC(=O)Nc2ccc(Cl)cc2)cc1-c1ccc(C(=O)Nc2ccncc2)cc1 [GSK1398472] | 0 | 19 | 0 | 89 | 32 | 0 | 14 | 42 | 4 | 87
7 | O=C1NC(=O)C(c2ccc(Cl)cc2)=C1Nc1ccc(O)cc1 [SB-340867] | 0 | 0 | 0 | 0 | 51 | 65 | 0 | 29 | 0 | 0
8 | CNCc1ccc2nc(NC(=O)c3ccc(C(C)(C)C)cc3)cn2c1 | 23 | 5 | 0 | 0 | 87 | 22 | 0 | 3 | 2 | 42
9 | Nc1nccc(-c2c(-c3ccc(F)cc3)ncn2C2CCN(Cc3ccccc3)CC2)n1 [SB-219980] | 2 | 0 | 8 | 97.6 | 0 | 6 | 0 | 0 | 15 | 0
10 | COc1cccc(CNC(=O)NC2CCN(c3ccnc(Nc4ccc(F)cc4)n3)C2)c1 (centres unmarked) [GSK1379723] | 6 | 5 | 0 | 19 | 19 | 0 | 0 | 8 | 10 | 2
11 | O=c1cc(N2CCOCC2)nc2n(Cc3ccccc3F)ccn12 [GSK2297428] | 0 | 9 | 0 | 18 | 36 | 0 | 22 | 54 | 7 | 0
